Experimental data from PubChem BioAssay AID1159580 (chemical genetic matrix, 2015).
“And” between values parts separate entries of the source, which are not always exact repeats. Equal entries are not always repeated. Out of some 5,500 compounds screened, about 2,000 (36%) were called active. Roughly 18% stayed inconclusive and do not appear here. Cut-off read from the data, not from the text of the source: active = normalized growth mostly below about 0.91 (no sharp cut-off); inconclusive = no clear call, values can overlap the other calls; inactive = mostly above about 0.92. This is one part of the list. Some structures have more than one record in an assay (separate samples or runs), and their calls can disagree.

Assay: chemical genetic growth profiling, strain panel (AID 1159580);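 note: tested at 20 µM; growth read once vehicle control cultures reached saturation at 30 °C; 1 = growth at the plate median or of vehicle wells; lower values mean less growth of the strain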
Conditions: growth OD

Measured: normalized growth

O=C1CCc2cc(OCCCCc3nnnn3C3CCCCC3)ccc2N1
inactive: S. cerevisiae deletion strains, locus YKL009W, strain mrt4, stronger effect = lower value 1 | S. cerevisiae deletion strains, locus YKL068W, stronger effect = lower value 1 | S. cerevisiae deletion strains, locus YKL085W, strain MDH1 (second series), stronger effect = lower value 1.01 | S. cerevisiae deletion strains, locus YKL085W, strain MDH1, stronger effect = lower value 1.01 | S. cerevisiae deletion strains, locus YKL160W, strain elf1, stronger effect = lower value 0.987 | S. cerevisiae deletion strains, locus YKL190W, strain CNB1, stronger effect = lower value 1.01 | S. cerevisiae deletion strains, locus YKR001C, strain vps1, stronger effect = lower value 0.993 | S. cerevisiae deletion strains, locus YKR026C, strain gcn3, stronger effect = lower value 0.979 | S. cerevisiae deletion strains, locus YKR091W, strain srl3, stronger effect = lower value 0.99 | S. cerevisiae deletion strains, locus YLL001W, strain dnm1, stronger effect = lower value 0.984 | S. cerevisiae deletion strains, locus YLL026W, stronger effect = lower value 0.993 | S. cerevisiae deletion strains, locus YLL041C, strain sdh2, stronger effect = lower value 0.991 | S. cerevisiae deletion strains, locus YLR027C, strain aat2, stronger effect = lower value 0.978 | S. cerevisiae deletion strains, locus YLR039C, strain RIC1, stronger effect = lower value 0.972 | S. cerevisiae deletion strains, locus YLR058C, strain SHM2, stronger effect = lower value 1.01 | S. cerevisiae deletion strains, locus YLR102C, strain apc9, stronger effect = lower value 0.999 | S. cerevisiae deletion strains, locus YLR113W, strain HOG1, stronger effect = lower value 0.983 | S. cerevisiae deletion strains, locus YLR221C, strain rsa3, stronger effect = lower value 0.984 | S. cerevisiae deletion strains, locus YLR258W, strain gsy2, stronger effect = lower value 0.986 | S. cerevisiae deletion strains, locus YLR262C, strain YPT6 (second series), stronger effect = lower value 0.876 | S. cerevisiae deletion strains, locus YLR262C, strain YPT6, stronger effect = lower value 0.998 | S. cerevisiae deletion strains, locus YLR268W, strain sec22, stronger effect = lower value 0.999 | S. cerevisiae deletion strains, locus YLR320W, strain mms22, stronger effect = lower value 0.976 | S. cerevisiae deletion strains, locus YLR330W, strain CHS5, stronger effect = lower value 1.01 | S. cerevisiae deletion strains, locus YLR342W, strain FKS1 (second series), stronger effect = lower value 0.987 | S. cerevisiae deletion strains, locus YLR342W, strain FKS1, stronger effect = lower value 0.985 | S. cerevisiae deletion strains, locus YLR357W, strain rsc2, stronger effect = lower value 0.956 | S. cerevisiae deletion strains, locus YLR370C, strain arc18, stronger effect = lower value 0.99 | S. cerevisiae deletion strains, locus YLR371W, strain rom2, stronger effect = lower value 0.995 | S. cerevisiae deletion strains, locus YLR384C, strain iki3, stronger effect = lower value 0.972 | S. cerevisiae deletion strains, locus YLR418C, strain cdc73, stronger effect = lower value 1 | S. cerevisiae deletion strains, locus YML016C, strain PPZ1, stronger effect = lower value 1.01 | S. cerevisiae deletion strains, locus YML032C, strain rad52, stronger effect = lower value 1.02 | S. cerevisiae deletion strains, locus YML120C, strain ndi1, stronger effect = lower value 0.994 | S. cerevisiae deletion strains, locus YML124C, strain tub3, stronger effect = lower value 0.992 | S. cerevisiae deletion strains, locus YMR058W, strain fet3, stronger effect = lower value 1 | S. cerevisiae deletion strains, locus YMR078C, strain ctf18, stronger effect = lower value 0.998 | S. cerevisiae deletion strains, locus YMR125W, strain sto1, stronger effect = lower value 0.999 | S. cerevisiae deletion strains, locus YMR129W, stronger effect = lower value 0.985 | S. cerevisiae deletion strains, locus YMR205C, strain PFK2, stronger effect = lower value 0.989 | S. cerevisiae deletion strains, locus YMR223W, strain ubp8, stronger effect = lower value 0.991 | S. cerevisiae deletion strains, locus YMR231W, strain pep5, stronger effect = lower value 0.996 | S. cerevisiae deletion strains, locus YMR307W, strain GAS1, stronger effect = lower value 0.946 and 0.993 | S. cerevisiae deletion strains, locus YNL067W, strain RPL9B, stronger effect = lower value 1.03 | S. cerevisiae deletion strains, locus YNL071W, strain lat1, stronger effect = lower value 1 | S. cerevisiae deletion strains, locus YNL128W, strain TEP1, stronger effect = lower value 1.01 | S. cerevisiae deletion strains, locus YNL153C, strain GIM3, stronger effect = lower value 1.01 | S. cerevisiae deletion strains, locus YNL175C, strain NOP13, stronger effect = lower value 1.03 | S. cerevisiae deletion strains, locus YNL183C, strain NPR1, stronger effect = lower value 0.966 | S. cerevisiae deletion strains, locus YNL197C, strain WHI3, stronger effect = lower value 1.01 | S. cerevisiae deletion strains, locus YNL209W, strain ssb2, stronger effect = lower value 0.998 | S. cerevisiae deletion strains, locus YNL224C, strain SQS1, stronger effect = lower value 1 | S. cerevisiae deletion strains, locus YNL233W, strain BNI4, stronger effect = lower value 1.01 | S. cerevisiae deletion strains, locus YNL248C, strain rpa49, stronger effect = lower value 0.999 | S. cerevisiae deletion strains, locus YNL250W, strain rad50, stronger effect = lower value 0.992 | S. cerevisiae deletion strains, locus YNL271C, strain bni1, stronger effect = lower value 1 | S. cerevisiae deletion strains, locus YNL298W, strain CLA4, stronger effect = lower value 1 | S. cerevisiae deletion strains, locus YNL307C, strain MCK1, stronger effect = lower value 0.982 | S. cerevisiae deletion strains, locus YNL322C, strain KRE1 (second series), stronger effect = lower value 0.988 | S. cerevisiae deletion strains, locus YNL322C, strain KRE1, stronger effect = lower value 1.01 | S. cerevisiae deletion strains, locus YNR049C, strain mso1, stronger effect = lower value 0.998 | S. cerevisiae deletion strains, locus YNR052C, strain pop2, stronger effect = lower value 1 | S. cerevisiae deletion strains, locus YOL006C, strain TOP1, stronger effect = lower value 1.01 | S. cerevisiae deletion strains, locus YOL012C, strain htz1 1.15 | S. cerevisiae deletion strains, locus YOL147C, strain pex11, stronger effect = lower value 0.991 | S. cerevisiae deletion strains, locus YOR001W, strain rrp6, stronger effect = lower value 0.992 | S. cerevisiae deletion strains, locus YOR061W, strain CKA2, stronger effect = lower value 1 | S. cerevisiae deletion strains, locus YOR069W, strain VPS5, stronger effect = lower value 1 | S. cerevisiae deletion strains, locus YOR070C, strain gyp1, stronger effect = lower value 0.995 | S. cerevisiae deletion strains, locus YOR080W, strain dia2, stronger effect = lower value 0.984 | S. cerevisiae deletion strains, locus YOR083W, strain WHI5 (second series), stronger effect = lower value 0.993 | S. cerevisiae deletion strains, locus YOR083W, strain WHI5, stronger effect = lower value 0.987 | S. cerevisiae deletion strains, locus YOR106W, strain vam3, stronger effect = lower value 0.977 | S. cerevisiae deletion strains, locus YOR136W, strain idh2, stronger effect = lower value 0.983 | S. cerevisiae deletion strains, locus YOR144C, strain elg1, stronger effect = lower value 0.995 | S. cerevisiae deletion strains, locus YOR184W, strain ser1, stronger effect = lower value 1.02 | S. cerevisiae deletion strains, locus YOR231W, strain MKK1, stronger effect = lower value 0.974 | S. cerevisiae deletion strains, locus YOR265W, strain rbl2, stronger effect = lower value 0.987 | S. cerevisiae deletion strains, locus YOR270C, strain vph1, stronger effect = lower value 0.991 | S. cerevisiae deletion strains, locus YOR290C, strain snf2, stronger effect = lower value 1 | S. cerevisiae deletion strains, locus YOR316C, strain cot1, stronger effect = lower value 1 | S. cerevisiae deletion strains, locus YPL051W, strain arl3, stronger effect = lower value 0.983 | S. cerevisiae deletion strains, locus YPL055C, strain LGE1, stronger effect = lower value 1.06 | S. cerevisiae deletion strains, locus YPL078C, strain atp4, stronger effect = lower value 0.977 | S. cerevisiae deletion strains, locus YPL106C, strain sse1, stronger effect = lower value 1.01 | S. cerevisiae deletion strains, locus YPL240C, strain hsp82, stronger effect = lower value 0.982 | S. cerevisiae deletion strains, locus YPL241C, strain CIN2, stronger effect = lower value 1 | S. cerevisiae deletion strains, locus YPL256C, strain CLN2, stronger effect = lower value 0.985 | S. cerevisiae deletion strains, locus YPR119W, strain clb2, stronger effect = lower value 0.998 | S. cerevisiae deletion strains, locus YPR141C, strain kar3, stronger effect = lower value 1 | S. cerevisiae deletion strains, locus YPR163C, strain tif3, stronger effect = lower value 0.978 | S. cerevisiae deletion strains, locus YPR167C, strain met16, stronger effect = lower value 0.996 | S. cerevisiae deletion strains, strain wtn01, stronger effect = lower value 1.01 | S. cerevisiae strains, strain wild type, stronger effect = lower value 1.01
1.01 (inactive) and 0.0868 (active): S. cerevisiae deletion strains, locus YMR263W, strain SAP30, stronger effect = lower value
